Measured values published in PubChem BioAssay AID504710 (Sanford-Burnham Center for Chemical Genomics, 2011).
The source made the active and inactive calls.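 Rule for the calls: active = inhibition reaching about 16% in any single replicate (limit read from the data); inactive = the rest.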

molecular target: Hexokinase HKDC1 (Homo sapiens) (UniProt Q2TB90); test: HKDC1 hexokinase inhibitors, confirmation, biochemical, single concentration (AID 504710); conditions: recombinant HKDC1, G6PDH/diaphorase/resazurin fluorescence; at 20 µM; hits give high values
Sequence (Q2TB90 whole entry, looked up): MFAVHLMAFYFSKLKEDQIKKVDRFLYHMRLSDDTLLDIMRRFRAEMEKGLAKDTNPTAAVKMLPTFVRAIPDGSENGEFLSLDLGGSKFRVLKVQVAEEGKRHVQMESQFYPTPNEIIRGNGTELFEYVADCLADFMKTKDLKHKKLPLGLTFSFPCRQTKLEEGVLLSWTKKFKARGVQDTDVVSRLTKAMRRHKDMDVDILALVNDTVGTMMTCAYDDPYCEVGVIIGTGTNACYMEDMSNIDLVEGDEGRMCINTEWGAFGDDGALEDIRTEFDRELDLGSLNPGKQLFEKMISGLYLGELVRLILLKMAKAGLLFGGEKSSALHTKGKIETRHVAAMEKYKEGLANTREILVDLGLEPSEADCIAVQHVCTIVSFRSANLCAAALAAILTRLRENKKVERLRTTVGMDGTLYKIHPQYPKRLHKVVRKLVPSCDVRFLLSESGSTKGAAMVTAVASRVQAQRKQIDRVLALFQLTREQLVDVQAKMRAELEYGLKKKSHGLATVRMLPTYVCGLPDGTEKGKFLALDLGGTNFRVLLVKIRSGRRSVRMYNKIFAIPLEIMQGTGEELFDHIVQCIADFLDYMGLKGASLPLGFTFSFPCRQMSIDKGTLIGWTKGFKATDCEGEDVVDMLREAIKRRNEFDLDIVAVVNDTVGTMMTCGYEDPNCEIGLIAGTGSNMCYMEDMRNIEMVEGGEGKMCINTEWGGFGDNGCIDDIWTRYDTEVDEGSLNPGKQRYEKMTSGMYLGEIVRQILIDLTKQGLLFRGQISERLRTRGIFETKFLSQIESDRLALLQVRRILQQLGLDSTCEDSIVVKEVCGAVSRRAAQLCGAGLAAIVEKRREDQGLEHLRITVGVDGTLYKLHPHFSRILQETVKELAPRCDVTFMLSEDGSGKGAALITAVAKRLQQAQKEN

Compound | inhibition
Cc1ccc(S(=O)(=O)/N=C2\C=C(Nc3cccc(C(=O)O)c3)C(=O)c3ccccc32)c(C)c1 | 57.8% (active)
O=C1NC(=S)N/C1=C/c1cc2c(cc1[N+](=O)[O-])OCO2 | -36.6% (inactive)
COP(=O)(OC)c1ccc(NCc2cc(O)ccc2O)cc1 | 53.1% (active)
Cc1ccc(-n2c3nc(=O)[nH]c(=O)c-3cc3cc([N+](=O)[O-])ccc32)cc1C | 65.3% (active)
COC1=CC(=O)C(C2CC(=O)c3c(O)cc(O)cc3O2)=CC1=O (stereo unspecified) | 39.8% (active)
COC1=CC(=O)C(OC)=C(OC)C1=O | 71.9% (active)
CCOC(=O)c1ccc(NC(=O)CSc2n[nH]c(-c3ccncc3)n2)cc1 | 50.3% (active)
Cc1cc(Oc2ccc(C(C)(C)C)cc2)nc(N2CCOCC2)n1 | -37% (inactive)
COC1=C(Br)C(=O)c2ncccc2C1=O | 64.7% (active)
O=C(CSc1n[nH]c(-c2cccnc2)n1)Nc1ccnc2ccccc12 | 46% (active)
COc1ccc(/C=C/C(=O)NC(=S)NNC(=O)c2cnccn2)cc1 | -58.3% (inactive)
CCOC(=O)c1c(NC(=O)CSc2nnnn2-c2ccc(OC)cc2)sc(C)c1C | -42.3% (inactive)
COc1ccc2cc(CCNC(=O)c3ccc(S(=O)(=O)N4CCCC4)cc3)c(=O)[nH]c2c1 | 59.8% (active)
COC1(NS(=O)(=O)c2ccc(Br)cc2)C(C)=CC(=O)C=C1C | 26.3% (active)
Cc1cc(C)nc(/N=c2/ssnc2Cl)c1 | -84.2% (inactive)
S=C(NCc1ccccn1)NN=Cc1ccccn1 | -45.4% (inactive)
